From PubChem BioAssay AID2315 (National Center for Advancing Translational Sciences (NCATS), 2010)
About 27,000 (9.3%) of roughly 290,000 compounds were called active. What follows is part of a selection rich in actives, with near analogues and random picks from the rest. Values without a mark were called inactive. No stated cut-off is given here; in the data, active means inhibition mostly above about 28% (no sharp cut-off); inactive means mostly below about 43%.

Test: A qHTS for Small Molecule Inhibitors of Shiga Toxin; further: 0% is about no effect
Details: Vero cells, Shiga toxin protein synthesis inhibition reporter; at 38.7 µM, stronger effect = higher value

SMILES	inhibition
COc1ccccc1C(C)NC(=O)Cc1ccsc1 (stereo not given)	-7.47%
C/C(=N\NC(=O)c1cc(-c2ccc(O)cc2)nc2ccccc12)c1cccnc1	6.02%
CC(C)=CCN1CCN(Cc2cc3ccccc3[nH]2)CC1CCO (stereo not given)	1.5%
Cc1ccc(C)c(N2CCN(C(=O)Cn3ncn4cccc4c3=O)CC2)c1	-2.82%
O=S(=O)(c1ccc(Cl)cc1)c1nc(-c2ccco2)oc1N1CCCCC1	-0.989%
COc1ccccc1Oc1ccc(N/C=C2/CCCC2=O)cc1	33.6%
CC(C)(C)NC(=O)c1cc(NC(=O)c2ccco2)cc(NC(=O)c2ccco2)c1	24.3%
Cc1cc(C)cc(C(=O)NC(CC(N)=O)c2ccc(N3CCC(N4CCCCC4)CC3)c([N+](=O)[O-])c2)c1 (stereo not given)	-3.41%
O=C(/C=C/c1ccc([N+](=O)[O-])o1)NNC(=O)c1ccc(F)cc1	120% (active)
CCCNC(=O)N1CCC(c2ccc3c(c2)OCO3)CC1	-2.98%
CCc1c(C)nc(SCC(=O)NC2CCCC2)[nH]c1=O	-6.89%
CCCCC(=O)Nc1ccc2c(c1)OCCO2	70.5% (active)
O=C(O)c1ccc(-n2nc(-c3ccccc3)c3ccccc3c2=O)cc1	17.9%
COc1ccc(S(=O)(=O)NCCOc2ccccc2)cc1F	21%
Cc1ccccc1N1CCN(S(=O)(=O)c2ccc3ccccc3c2)CC1	-3.59%
Cc1ccc(-n2ncc3c2CCCC3NC(=O)c2cnccn2)cc1C (stereo not given)	5.12%
CSCc1nnc(NC(=O)c2ccc(S(=O)(=O)N3CCCCC3C)cc2)o1 (stereo not given)	-11%
C=CCn1c(CNC(=O)c2ccco2)nnc1SCC(=O)c1ccc(OC)cc1	-12.2%
O=C(NCCCN1CCCCC1)C1CCCN(c2ncnc3c2nc2n3CCCCC2)C1 (stereo not given)	4.24%
O=C(N/N=C/c1c[nH]c2ccccc12)c1cc2ccccc2o1	51.6% (active)
Cc1cc(C)nc(NS(=O)(=O)c2ccc(N/C=C\C(=O)c3cccs3)cc2)n1	97.2% (active)
CCc1nn(CCCC(=O)NCc2ccc(C)cc2)c(=O)c2cc3occc3n12	18.7%
CC(=O)c1ccc(NC(=O)CCc2nnc3ccc(NCc4ccco4)nn23)cc1	49.7% (active)
Cc1cc(Nc2ccccc2)n(C(=O)c2ccc(N)cc2)n1	47.2% (active)

SMILES	inhibition
Cn1c(SCC(=O)C(C)(C)C)nnc1-c1ccccn1	51.8%
CC(=O)C1C(c2ccc(Cl)cc2)NC(=O)NC1(O)C(F)(F)F (stereo not given)	-1.27%
COc1ccc(/C(N)=N/OC(=O)Oc2ccccc2)cc1	-9.52%
Cc1ccc(CNC(=O)C2(C(F)(F)F)C/C(=C\CCO)CCCO2)o1 (stereo not given)	-7.08%
O=C1CC(c2ccccc2)=NN1c1ccc([N+](=O)[O-])cc1	55% (active)
CCn1c(SCC(=O)N/N=C/c2ccncc2)nc2ccccc21	-2.17%
Cc1ccnc(NS(=O)(=O)c2ccc(NC(=O)c3oc4ccccc4c3C)cc2)n1	-19.8%
CCOC(=O)C1CCCN(S(=O)(=O)c2ccc3c(c2)C(C)(C)C(=O)N3C)C1 (stereo not given)	-10.9%
Cc1cccc(OCC(O)Cn2c(N3CCCCC3)nc3c2c(=O)[nH]c(=O)n3C)c1 (stereo not given)	35.6%
CN(C)S(=O)(=O)c1ccc(N/C=C(\[N+](=O)[O-])S(=O)(=O)c2ccccc2)cc1	-2.26%
COc1ccc(S(=O)(=O)NC(C)c2ccccc2)cc1C(=O)N1CCCCC1 (stereo not given)	-7.47%
CCCC(=O)Nc1nc2ccc(NC(=O)c3c(F)c(F)c(OC)c(F)c3F)cc2s1	-15.8%
O=C(NCCc1ccccc1)c1ccc(NC2=NC3CS(=O)(=O)CC3S2)cc1 (stereo not given)	3.05%
COC(=O)Cc1cnc(NC(=O)CSc2nc(C(C)C)cc(=O)[nH]2)s1	-7.11%
CN(C)S(=O)(=O)c1ccc2oc(SCC(=O)Nc3ccccc3F)nc2c1	113% (active)
COc1ccc(-n2ncc3c2CC(C)(C)CC3NC(=O)CCc2c(C)noc2C)cc1 (stereo not given)	27.2%
COc1cc(C(C)=O)ccc1OC(=O)CN1C(=O)c2ccccc2C1=O	-4.18%
Cc1ccc(S(=O)(=O)c2ccc(Oc3ccccc3)cc2)cc1	-11.7%
Cc1cccnc1CCNC(=O)C1CCC(=O)N(Cc2cccc(F)c2)C1 (stereo not given)	-6.16%
COc1ccc(N(C)S(=O)(=O)c2ccc3c(c2)CC(C)N3C(=O)C2CC2)c(OC)c1 (stereo not given)	14.9%
O=S(=O)(Nc1ccc2cn[nH]c2c1)c1ccccc1	24%
CCc1ccc(CNC(=O)C2CC(=O)N(CCc3ccc(C)cc3)C2)cc1 (stereo not given)	-9.66%
COC(=O)c1ccc(/C=N/NC(=O)C(=O)N2CCCCCC2)cc1	-5.76%
Cc1c(C(=O)N2CCN(c3ccc(F)cc3)CC2)oc2c1C(=O)CCC2	-4.3%

SMILES	inhibition
FC(F)(F)c1nnc2sc(-c3ccco3)nn12	7.08%
COc1cccc(C(=O)NNS(=O)(=O)c2ccc(F)cc2)c1	0.43%
CCn1c(=S)sc2c(=O)n(CC(=O)Nc3ccc(OC)cc3)c(C)nc21	-8.22%
O=C(COC(=O)c1c2c(nc3ccccc13)CCCC2)c1ccc(Br)s1	91.1% (active)
O=C(CC1CCCCC1)NCc1ccc(F)cc1	61.1% (active)
O=C(Nc1ccccc1)C1CCN(C(=O)c2ccc(Br)cc2)CC1	6.29%
Cc1cc(C(F)F)nn1CC(=O)NC1CCCCCC1	-2.84%
Cc1ccc(NC(=O)c2cc(-c3ccc(C)o3)nc3ccccc23)nc1	-4.51%
CSc1cccc(NC(=O)CSc2ccccc2)c1	3.54% (active)
CCCc1ccc(OCC(O)CN2CCN(CCO)CC2)cc1 (stereo not given)	-3.37%
CCC(=O)N1CCc2cc(S(=O)(=O)CCC(=O)N3CCN(c4ccccc4F)CC3)ccc21	0.463%
Cc1ccc2nc(-c3ccc(NC(=O)CN(C)S(=O)(=O)c4ccccc4)cc3)sc2c1	84.9% (active)
Nc1nnnn1CC(=O)N/N=C/c1ccc(-c2cccc(Cl)c2)o1	14.1%
Cc1cc(Cl)c(S(=O)(=O)N(C)C)cc1OCC(N)=O	9.4%
CCOC(=O)c1c(NC(=S)NC)sc2c1CCCC2	-5.4%
COC(=O)c1ccccc1NC(=O)C1CCN(C(=O)N2CCOc3ccccc32)CC1	8.07%
COc1ccc(/C=C/C(=O)N2CCCC2)cc1OC	3.99%
COc1ccc(CCNC(=O)CCc2cn(C)c3ccccc23)c(OC)c1	-3.65%
COc1ccc(N2CCN(C(=O)C3CCN(C(=O)c4ccccc4Cl)CC3)CC2)cc1	26.7%
Cc1ccc(-n2nc3cc(C)c(NC(=O)c4cccnc4)cc3n2)cc1	49% (active)
COC(=O)c1ccc(NC(=O)CSc2nnc(C3CC3)n2C)cc1	17.5%
CCCC(=O)Nc1nc2ccc(NC(=O)c3cccnc3)cc2s1	89.7%
O=C1COc2ccc(S(=O)(=O)Nc3ccc(OC(F)(F)F)cc3)cc2N1	-4.37%
O=C(Nc1ccc(Br)cc1)c1cc(S(=O)(=O)Nc2ccccn2)ccc1Cl	-18.3%

SMILES	inhibition
CC(C)(C)OC(=O)N/N=C/c1cn(-c2ccccc2)nc1-c1cccnc1	-2.23%
CCCc1cc(=O)oc2c(C)c(OCC(=O)N3CCC(C(=O)O)CC3)ccc12	-4.56%
CC(C)(C)NC(=O)CSC(=Nc1ccccc1F)NC#N	33.9% (active)
CCOc1ccc(C(=O)Nc2nccs2)cc1[N+](=O)[O-]	69.4% (active)
Cc1ccc(C(=O)NNC(=O)c2cc3cc4ccccc4nc3s2)cc1	-14.9%
Cn1c(=NC(=O)c2ccc3c(c2)OCCO3)sc2cc(S(C)(=O)=O)ccc21	2.16%
CN(C(=O)c1ccccc1)c1nccnc1C#N	-2.8%
CN(C)N1C(N)=C(C#N)C(c2ccc(Br)cc2)C2=C1CCCC2=O (stereo not given)	-14.3%
CC(=O)c1ccc(N2CCN(C(=O)c3ccc4nc[nH]c4c3)CC2)cc1	29.9% (active)
COc1cc(C(C(=O)NC2CCCC2)N(Cc2ccccc2)C(=O)c2snc(C(N)=O)c2N)ccc1O (stereo not given)	-1.22%
N#CC1=C(N)N(c2ccccc2)C2=C(C(=O)CCC2)C1c1ccccc1 (stereo not given)	20.9%
CCC(=O)Nc1ccc(C(=O)Nc2cc(C)on2)cc1	37.1%
CC(=O)Nc1ccc(-c2nc3ccccc3o2)cc1	54.7% (active)
S=C(Nc1ccc2c(c1)OCO2)N1CCCC1	87.4% (active)
O=C(O)c1ccc(/C=C2/SC(=S)N(c3cccc(C(F)(F)F)c3)C2=O)cc1	-0.926%
COc1ccc(S(=O)(=O)N(CC(=O)N/N=C/c2ccc(C(=O)O)cc2)Cc2ccccc2)cc1OC	1.95%
COc1ccc(CCNc2nc(-c3cccc(NC(C)=O)c3)cs2)cc1OC	0.41%
Cc1c(C(C)(C)O)[nH]c2ccc(C#N)cc12	7.17%
CCc1ccc(NC(=O)C(=O)NNC(=O)c2cccs2)cc1	39.1% (active)
Cc1cccc(C)c1N1C(=O)CN(Cc2ccccc2)C1=S	-4.26%
CC(C)(C)NC(=O)Cn1cnc([N+](=O)[O-])n1	-6.78%
CCc1ccc(N(C(=O)c2csnn2)C(C(=O)NC2CCCCC2)c2cccnc2)cc1 (stereo not given)	2.03%
O=S(=O)(Cc1noc(-c2ccc(OC(F)(F)F)cc2)n1)c1ccc(F)cc1	60.4%
